Measurements taken from the supplement of paper PMC8728848.
Shown is part of a subset that was picked to be rich in the strongest signals.

How the values were obtained:
Assay in all cases: glycan array binding signal (z-score within array); higher = stronger binding
Conditions in all cases: glycan notation: IUPAC condensed, linker removed
[1] = target: Fuc(a1-2)Gal(b1-3)[Fuc(a1-4)]GlcNAc(b1-2)Man(a1-3)[Fuc(a1-2)Gal(b1-3)[Fuc(a1-4)]GlcNAc(b1-2)Man(a1-3)]Man(b1-4)GlcNAc(b1-4)GlcNAc
Summary of the method: (§1)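 From the Consortium for Functional Glycomics database, 3228 arrays were curated, keeping only those whose protein sequence was available. Binding is given as a within-array Z-score averaged across arrays sharing a protein sequence and across linkers. Negative Z-scores can be read as non-binding.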

[2] = target: Fuc(a1-2)[Gal(a1-3)]Gal(b1-4)GlcNAc(b1-3)GalNAc
Summary of the method: as §1

[3] = target: Fuc(a1-2)[Gal(a1-3)]Gal(b1-4)GlcNAc(b1-6)GalNAc
Summary of the method: as §1

[4] = target: Fuc(a1-2)[Gal(a1-4)]Gal(b1-4)GlcNAc
Summary of the method: as §1

[5] = target: Fuc(a1-2)[GalNAc(a1-3)]Gal(b1-3)GlcNAc(b1-2)Man(a1-3)[Fuc(a1-2)[GalNAc(a1-3)]Gal(b1-3)GlcNAc(b1-2)Man(a1-6)]Man(b1-4)GlcNAc(b1-4)[Fuc(a1-6)]GlcNAc
Summary of the method: as §1

[6] = target: Fuc(a1-2)[GalNAc(a1-3)]Gal(b1-4)[Fuc(a1-3)]GlcNAc(b1-3)GalNAc
Summary of the method: as §1

[7] = target: Fuc(a1-3)[Gal(b1-4)]GlcNAc(b1-3)Gal(b1-3)[Fuc(a1-4)]GlcNAc
Summary of the method: as §1

[8] = target: Fuc(a1-3)[Gal(b1-4)]GlcNAc(b1-3)Gal(b1-4)[Fuc(a1-3)]GlcNAc(b1-3)Gal(b1-4)[Fuc(a1-3)]GlcNAc
Summary of the method: as §1

[9] = target: Fuc(a1-3)[Gal3S(b1-4)]GlcNAc6S
Summary of the method: as §1

Fuc(a1-4)GlcNAc = target: Fuc(a1-4)GlcNAc
Summary of the method: as §1

Gal(a1-3)Gal(b1-4)GlcNAc = target: Gal(a1-3)Gal(b1-4)GlcNAc
Summary of the method: as §1

[10] = target: Gal(a1-4)Gal(b1-3)GlcNAc(b1-2)Man(a1-3)[Gal(a1-4)Gal(b1-3)GlcNAc(b1-2)Man(a1-6)]Man(b1-4)GlcNAc(b1-4)GlcNAc
Summary of the method: as §1

Gal(b1-3)Gal(b1-4)GlcNAc = target: Gal(b1-3)Gal(b1-4)GlcNAc
Summary of the method: as §1

Gal(b1-3)GalNAc(b1-3)Gal = target: Gal(b1-3)GalNAc(b1-3)Gal
Summary of the method: as §1

[11] = target: Gal(b1-3)GalNAc(b1-4)Gal(b1-4)Glc
Summary of the method: as §1

[12] = target: Gal(b1-3)GlcNAc(b1-3)Gal(b1-4)Glc
Summary of the method: as §1

[13] = target: Gal(b1-3)GlcNAc(b1-3)Gal(b1-4)GlcNAc
Summary of the method: as §1

[14] = target: Gal(b1-3)GlcNAc(b1-3)Gal(b1-4)GlcNAc(b1-2)Man(a1-3)[Gal(b1-3)GlcNAc(b1-3)Gal(b1-4)GlcNAc(b1-2)Man(a1-6)]Man(b1-4)GlcNAc(b1-4)GlcNAc
Summary of the method: as §1

[15] = target: Gal(b1-3)GlcNAc(b1-3)Gal(b1-4)GlcNAc(b1-2)[Gal(b1-3)GlcNAc(b1-3)Gal(b1-4)GlcNAc(b1-6)]Man(a1-6)[Gal(b1-3)GlcNAc(b1-3)Gal(b1-4)GlcNAc(b1-2)Man(a1-3)]Man(b1-4)GlcNAc(b1-4)[Fuc(a1-6)]GlcNAc
Summary of the method: as §1

[16] = target: Gal(b1-3)GlcNAc(b1-3)Gal(b1-4)GlcNAc(b1-3)Gal(b1-4)GlcNAc(b1-2)[Gal(b1-3)GlcNAc(b1-3)Gal(b1-4)GlcNAc(b1-3)Gal(b1-4)GlcNAc(b1-6)]Man(a1-6)[Gal(b1-3)GlcNAc(b1-3)Gal(b1-4)GlcNAc(b1-3)Gal(b1-4)GlcNAc(b1-2)Man(a1-3)]Man(b1-4)GlcNAc(b1-4)[Fuc(a1-6)]GlcNAc
Summary of the method: as §1

[17] = target: Gal(b1-3)GlcNAc(b1-3)Gal(b1-4)GlcNAc(b1-6)[Gal(b1-3)GlcNAc(b1-3)]Gal(b1-4)Glc
Summary of the method: as §1

Gal(b1-3)GlcNAc6S = target: Gal(b1-3)GlcNAc6S
Summary of the method: as §1

[18] = target: Gal(b1-3)[Fuc(a1-4)]GlcNAc(b1-3)Gal(b1-3)[Fuc(a1-4)]GlcNAc
Summary of the method: as §1

[19] = target: Gal(b1-3)[Neu5Ac(a2-6)]GlcNAc(b1-4)Gal(b1-4)Glc
Summary of the method: as §1

[20] = target: Gal(b1-4)GlcNAc(b1-2)Man(a1-3)[Man(a1-6)]Man(b1-4)GlcNAc(b1-4)GlcNAc
Summary of the method: as §1

[21] = target: Gal(b1-4)GlcNAc(b1-2)[Gal(b1-4)GlcNAc(b1-4)]Man(a1-3)[Gal(b1-4)GlcNAc(b1-2)[Gal(b1-4)GlcNAc(b1-6)]Man(a1-6)]Man(b1-4)GlcNAc(b1-4)GlcNAc
Summary of the method: as §1

Gal3S(b1-4)GlcNAc = target: Gal3S(b1-4)GlcNAc
Summary of the method: as §1

Gal6S(b1-3)GlcNAc6S = target: Gal6S(b1-3)GlcNAc6S
Summary of the method: as §1

GalNAc(a1-3)GalNAc = target: GalNAc(a1-3)GalNAc
Summary of the method: as §1

[22] = target: GalNAc(a1-3)GalNAc(b1-3)Gal(a1-4)Gal(b1-4)GlcNAc
Summary of the method: as §1

B1: B160 (Bifidobacterium sp) (protein)
chain: MVSHNKRIVAALAAVAAMGIGLAGCGGSDTAGDTKSGSDGGVVNITYMHRLPDSEGMTLVNDIVAKWNKEHPNIQVKATKFDGNAADMIKKLETDVKAGNAPDLAQVGYAEVPEVFTKGLLQDVTDEAAKYKDDFASGPFALMQVDGKTYGLPQDTGPLTYFYNAAEFEKLGITVPKTADELIETAKKTAAQGKYIMTFTPDEAMMMMSGQAGASGPWYKVDGNSWVVNTQTKGSKAVADVYQQLIDNKAALTNPRWDASFDNSIQSGQLIGTVAAAWEAPLFIDSAGGTGAGEWKVTQLGDWFGNGTKTGANGGSGVAVLKGSKHPAEAMEFLDWFNTQVDDLVSQGLVVAATTADAKTPQKWSDYFSGQDVMAEFKTANDNMGDFTYMPGFSAVGAAMKQTAAKAADGSAKVSDVFDTAQKTSVDTLKNLGLSVKE
glycan array binding signal (z-score) [1]: -0.134
glycan array binding signal (z-score) [2]: -0.168
glycan array binding signal (z-score) [3]: -0.163
glycan array binding signal (z-score) [4]: -0.15
glycan array binding signal (z-score) [5]: -0.126
glycan array binding signal (z-score) [6]: -0.135
glycan array binding signal (z-score) [7]: -0.164
glycan array binding signal (z-score) [8]: -0.14
glycan array binding signal (z-score) [9]: -0.145
glycan array binding signal (z-score) (Fuc(a1-4)GlcNAc): -0.176
glycan array binding signal (z-score) (Gal(a1-3)Gal(b1-4)GlcNAc): -0.166
glycan array binding signal (z-score) [10]: -0.093
glycan array binding signal (z-score) (Gal(b1-3)Gal(b1-4)GlcNAc): 11.7
glycan array binding signal (z-score) (Gal(b1-3)GalNAc(b1-3)Gal): 6.25
glycan array binding signal (z-score) [11]: 8.55
glycan array binding signal (z-score) [12]: 4.36
glycan array binding signal (z-score) [13]: 4.98
glycan array binding signal (z-score) [14]: 5.11
glycan array binding signal (z-score) [15]: 8.35
glycan array binding signal (z-score) [16]: 6.21
glycan array binding signal (z-score) [17]: 5.45
glycan array binding signal (z-score) (Gal(b1-3)GlcNAc6S): 6.55
glycan array binding signal (z-score) [18]: -0.141
glycan array binding signal (z-score) [19]: 6.71
glycan array binding signal (z-score) [20]: -0.176
glycan array binding signal (z-score) [21]: -0.18
glycan array binding signal (z-score) (Gal3S(b1-4)GlcNAc): -0.172
glycan array binding signal (z-score) (Gal6S(b1-3)GlcNAc6S): -0.179
glycan array binding signal (z-score) (GalNAc(a1-3)GalNAc): -0.173
glycan array binding signal (z-score) [22]: -0.166
